Among all 310,000 compounds or so, about 11,000 (3.5%) were called active. Not shown: some 8% with an inconclusive outcome. For the sample, actives were picked, then their nearest neighbours and some compounds at random. Unmarked numbers belong to inactive results. Calls follow the shape of the dose curve; as a rule, active = well fitted inhibition curve with a large enough effect; inconclusive = small, poorly fitted or top-dose-only effect, or effect the other way; inactive = flat fitted curve, though single readings scatter.
Test: VP16 counterscreen qHTS for inhibitors of ROR gamma transcriptional activity;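 also: Gal4-VP16 expression switched on by copper sulfate through the metallothionein promoter; nearly all actives have a fitted effect of over 50% in size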
Details: Drosophila S2 Gal4-VP16 UAS-luciferase, luminescence, 20 h; series mostly up to 53.6 µM; activity, negative = inhibition: at the top concentration
Description: NIH Molecular Libraries Probe Production Network [MLPCN]
NIH Chemical Genomics Center [NCGC]
Assay Provider: Dan Littman, New York University
The retinoic acid-related orphan receptor (ROR) gamma is a transcription factor that has a central role in the differentiation of Th17 cells, a subset of T helper cells that secrete the inflammatory cytokines IL-17, IL-17F, and IL-22. Th17 cells have been implicated in graft versus host disease, autoimmune disease and asthma. ROR gamma is induced in naive T helper cells in the presence of TGF-beta combined with IL-6, IL-21, or IL-23, and thereafter directs the expression of the Th17 lineage cytokines. To identify nonspecific inhibitors, a Drosophila Schneider cell line was stably transfected with two vectors: a gene expressing a fusion of the Gal4 DNA binding domain and VP16 transactivation domain under the control of the metallothionine promoter and a Photinus luciferase reporter regulated by the Gal4 binding site enhancer, UAS. […] Small molecule inhibitors that inhibit components common to the RORgt and VP16 assays, such as the Gal4 DNA binding domain or the UAS luciferase reporter, will be active in both assays and thus scored as nonspecific.
For screening, 600 cells in 4 uL/well were dispensed into white solid 1536-well plates (Grenier) using a solenoid-based dispenser. Following transfer of 23 nL compound or DMSO vehicle by a pin tool, the plates were incubated 1 hr at ambient temperature, and 1 uL/well copper sulfate (700 uM final concentration) was added. The plates were centrifuged 15 s at 1000 RPM and incubated 20 hr at ambient temperature. After addition of 1.5 uL Photinus luciferase detection reagent, the plates were incubated 10 min at ambient temperature and then read by a ViewLux (Perkin Elmer) to detect luminescence.
% is scaled to controls: 0 for no effect and ±100 for the full control effect; potency is read from the fitted curve at half-maximal effect.

| SMILES | activity, negative = inhibition | Potency |
| --- | --- | --- |
| CN(C)S(=O)(=O)c1ccc(C(=O)NCCN=C2NS(=O)(=O)c3ccccc32)cc1 | -0.064% |  |
| COc1ccc(C(=O)Nc2ccccc2C(=O)NCc2ccco2)cc1 | 5.86% |  |
| O=C(NC(=S)Nc1ccccc1N1CCCCC1)c1ccc(F)cc1 |  | 6.31 µM (active) |
| Cc1nnc(SCC(=O)N/N=C/c2cn(-c3ccccc3)nc2-c2ccc(F)cc2)n1-c1ccccc1 | 1.16% |  |
| COc1cccc(Cn2c(=O)cnc3cncnc32)c1 | 5.12% |  |
| CC(=O)c1sc(NC(=O)c2ccc(C)cc2)nc1C | -5.98% |  |
| O=C(CN1CCC(NC(=O)Nc2ccccc2)CC1)Nc1cccc([N+](=O)[O-])c1 | -0.0438% |  |
| Cc1cc2oc(=O)cc(CN(C)Cc3ccc(OC(F)F)cc3)c2cc1Cl | -9.54% |  |
| Cc1cc(=O)oc2c3c(cc(OCC(=O)NCc4ccccn4)c12)OC(C)(C)CC3 | -3.85% |  |
| Cc1ccc(-n2c(C)nnc2SCC(=O)NC2CC2)cc1 | 1.94% |  |
| Cc1nc(NNC(=O)c2ccccc2)cc(-c2ccccc2)n1 | -19.6% |  |
| COc1ccc(NC(=O)N2CCC(Cc3ccccc3)CC2)cc1 | 4.74% |  |
| C=CCOc1c(Br)cc(/C=N\n2nnnc2N)cc1OC | 8.19% |  |
| O=C(Nc1ccccc1)/C(=C/c1ccc([N+](=O)[O-])cc1)NC(=O)c1ccccc1 | -5.61% |  |
| C=CCn1c(SCC(=O)NC23CC4CC(CC(C4)C2)C3)nc(O)cc1=O | -4.61% |  |
| CC(C)OCCCNC(=O)CN1C(=O)/C(=C/c2ccccc2F)Oc2ccccc21 | -20.8% |  |
| CCOC(=O)CSc1nnc(NC(=O)C2CC(=O)N(c3ccc(F)cc3)C2)s1 (stereo unspecified) | 9.21% |  |
| CC(CC(=O)N1CCN(c2ccccc2)CC1)S(=O)(=O)c1ccc2c(c1)NC(=O)CS2 (stereo unspecified) | 0.387% |  |
| COc1cc(NS(=O)(=O)c2ccc(NC(=S)NC(=O)c3ccccc3)cc2)nc(OC)n1 | 10.4% |  |
| CN(c1ccccc1)S(=O)(=O)c1ccc(Cl)c(C(=O)OCC(N)=O)c1 | 5.37% |  |
| C(=N\Nc1ccc2ccccc2n1)/c1ccc2c(c1)OCO2 |  | 14.1 µM (active) |
| COc1ccc(CCN2CC(C(=O)NCCN3CCNC3=O)CCC2=O)cc1 (stereo unspecified) | -15.9% |  |

| SMILES | activity, negative = inhibition | Potency |
| --- | --- | --- |
| Cc1ccc(CSCC(N)C(=O)O)cc1 (stereo unspecified) | -1.53% |  |
| CCc1ccc(OCC(=O)NCC(c2ccc(Cl)cc2)N2CCCCC2)cc1 (stereo unspecified) | -13.5% |  |
| CC1CCCC(C)N1C(=O)CSc1nnnn1C1CCCC1 (stereo unspecified) | 9.98% |  |
| Cc1nc(NC(=O)c2ccc3c(c2)OCCO3)ccc1Br | -6.43% |  |
| CCCC(C)c1nnc(NC(=O)C2CC(=O)N(c3ccc(OCC)cc3)C2)s1 (stereo unspecified) | 4.36% |  |
| COc1cccc(-n2cc(C(=O)O)c3ccccc3c2=O)c1 | -0.477% |  |
| COc1ccc2cc(C(=O)C3CCCN(C(=O)c4sc(C)nc4C)C3)ccc2c1 (stereo unspecified) | -3.81% |  |
| COC(=O)c1ccc(OC(=O)c2cnccn2)cc1 | -0.541% |  |
| CCn1c(NC(=O)c2nn(C)cc2Br)nc2ccccc21 |  | 5.01 µM (active) |
| Brc1ccccc1C1N=C(c2ccccc2)NO1 (stereo unspecified) | -7.34% |  |
| Cc1cccc(NC(=O)C2CCCN(C(=O)Nc3ccc(F)cc3)C2)c1C (stereo unspecified) | 2.71% |  |
| CCCNC(=O)c1cnc(-c2ccccc2)nc1-c1ccccc1 | 14.3% |  |
| CC(=O)Nc1cccc(/C(C)=N/NC(=O)c2c(-c3ccccc3Cl)noc2C)c1 |  | 20 µM (active) |
| Cc1ccsc1C(=O)OCC(=O)c1cc(C)n(CC2CCCO2)c1C (stereo unspecified) |  | 7.08 µM (active) |
| Cc1ccc(Cn2c(NC(=O)c3ccco3)nc3ccccc32)cc1 |  | 1.58 µM (active) |
| Cc1c(Cl)cccc1NC(=O)NCc1ccc(C)n1C | 6.08% |  |
| Cc1ccc(CNC(=O)CCS(=O)(=O)c2ccc3c(c2)CC(C)N3C(=O)C2CC2)o1 (stereo unspecified) | -9.65% |  |
| CCCn1c2ccccc2c2cnn(CC(=O)NCCCN3CCCCC3CC)c(=O)c21 (stereo unspecified) | -1.01% |  |
| COc1ccc(-c2oc3ncnc(NCCCO)c3c2-c2ccc(OC)cc2)cc1 | -13.1% |  |
| COc1cccc(Cn2cc(/C=N/NC(=O)c3cc(O)cc(O)c3)c3ccccc32)c1 | -2.82% |  |
| Cc1cc(/C=N/NC(=O)CC2(C)OCCO2)c(C)n1-c1ccc(Cl)c(Cl)c1 |  | 12.6 µM (active) |
| COc1cc(C(C(=O)NC2CCCC2)N(Cc2ccccc2)C(=O)c2snc(C(N)=O)c2N)ccc1O (stereo unspecified) | -16.6% |  |

| SMILES | activity, negative = inhibition | Potency |
| --- | --- | --- |
| CC(=O)N1c2ccc(S(=O)(=O)N3CCCC(C(=O)Nc4cccc(Cl)c4)C3)cc2CC1C (stereo unspecified) | -23.7% |  |
| Cn1c(=O)[nH]c(=O)c2c1nc(N1CCN(C(c3ccccc3)c3ccccc3)CC1)n2CCO | -3.53% |  |
| CC1Sc2ccc(S(=O)(=O)CCC(=O)NCc3ccccc3Cl)cc2NC1=O (stereo unspecified) | -3.72% |  |
| C/C(=N\NC(=O)c1ccc(C)cc1)C1C(=O)c2ccccc2C1=O |  | 0.562 µM (active) |
| Cc1ccnc(NS(=O)(=O)c2ccc(NC(=O)c3oc4ccc(F)cc4c3C)cc2)n1 | -12.4% |  |
| Cc1c2cnn(CC(=O)NCCCN3CC(C)CC(C)C3)c(=O)c2c(C)n1Cc1ccc(Cl)cc1 (stereo unspecified) | -1.41% |  |
| CCCC[C@]12Cc3cc(OC)c(OC)cc3C(O1)C1=C(CC3(CCCCC3)OC1=O)O2 | 7.46% [at 10 µM] |  |
| Cc1cc(C2=NNC(=Nc3ccc(S(=O)(=O)N4CCOCC4)cc3)SC2)c(C)n1CC1CCCO1 (stereo unspecified) | 2.49% |  |
| Cn1c(=O)c2c(nc(OCc3cccnc3)n2Cc2ccccc2)n(C)c1=O | -0.554% |  |
| CCCNC(=S)N1CCC(NC(=O)c2ccc(OC)cc2)CC1 | -0.164% |  |
| CC(C)Sc1nnc([C@H](Cc2ccccc2)NC(=O)OC(C)(C)C)o1 | 5.57% |  |
| CCOC(=O)c1c(S(=O)(=O)Nc2ccc(CN3CCC(C)CC3)cc2)c(C)n(C)c1C | -1.56% |  |
| COc1cc(/C=N/NC(=O)c2ccccc2)ccc1OS(=O)(=O)c1ccccc1 | -8.47% |  |
| O=C(Nc1ccc(N2CCCC2=O)cc1)c1cncc(Br)c1 | 15.5% |  |
| Fc1ccc(CSc2nnc(-c3cc4c(s3)-c3ccccc3CC4)o2)cc1 | -1.37% |  |
| Cc1ccc2c(=O)cc(C(=O)NCCc3ccc(S(N)(=O)=O)cc3)oc2c1C | -14.1% |  |
| CC(C)CCn1c(=O)c2c(nc3n2CCCN3Cc2ccccc2)n(C)c1=O | -14.9% |  |
| Cc1c(Cl)cccc1NC(=S)N(Cc1ccccc1)Cc1cccnc1 | -4.7% |  |
| Cc1c(NC(=O)Nc2ccccc2)cccc1[N+](=O)[O-] | 23.5% |  |
| Cc1ccc(OCc2cc(C(=O)N(C)CCc3ccccc3)no2)cc1C | -6.16% |  |
| Oc1ccccc1/C=N/n1c(-c2cccs2)n[nH]c1=S | -23.3% |  |
| Cc1cc2occ(CC(=O)NNC(=O)c3ccccc3F)c2cc1C | -0.256% |  |

| SMILES | activity, negative = inhibition | Potency |
| --- | --- | --- |
| Cc1ccc(C(=O)N2CC(=O)Nc3ccc(F)cc3C2c2ccc(F)cc2)cc1 (stereo unspecified) | 3.68% |  |
| Cc1ccc(/C=C2\SC(=S)N(CCC(=O)Nc3ccc(O)cc3)C2=O)cc1 | 7.84% |  |
| CCOC(=O)c1ccc(NC(=O)c2nc[nH]c2C(=O)NCc2ccccc2)cc1 |  | 5.62 µM (active) |
| C=CCn1c(SCC(=O)NC)nnc1C12CC3CC(CC(C3)C1)C2 | 0.249% |  |
| Cc1ccc(NC(=O)C(=O)NCc2ccco2)c(C)c1 | 21.4% |  |
| COC(=O)CNC(=O)c1cc(-c2ccncc2)nc2ccccc12 | -0.0526% |  |
| CC1(C(=O)NCCc2c[nH]c3ccccc23)C=CC2(CCCCC2)N1C(=O)c1ccccc1 (stereo unspecified) | -17.5% |  |
| COc1ccccc1/C=N\Nc1cc(C)nc(-n2nc(C)cc2C)n1 |  | 0.355 µM (active) |
| O=C(Nc1nnc(-c2ccc(Cl)cc2)o1)c1ccccc1Br |  | 4.47 µM (active) |
| Cc1cc(C(=O)NCCc2ccc(Cl)cc2)c(C)o1 | -6.63% |  |
| Cc1c(NC(=S)NCc2ccc(F)cc2)cccc1[N+](=O)[O-] |  | 15.8 µM (active) |
| Cc1ccc(NC(=O)C/C(N)=N/O)cc1Cl | -2.54% |  |
| O=C(CO/N=C/c1ccccc1OC(F)F)NC1CCCC1 | -0.0109% |  |
| COc1ccc(CC(=O)N2N=C(C)CC2(O)C(F)(F)F)cc1 (stereo unspecified) |  | 8.91 µM (active) |
| O=S(=O)(Nc1ccccn1)c1ccc(Oc2ccccc2)cc1 | 3.87% |  |
| O=C(Cc1nc2ccccc2[nH]c1=O)c1ccc(Cl)cc1 | 4.55% |  |
| O=C(NCCc1c[nH]c2ccccc12)C1CCN(Cc2ccc(Br)cc2)CC1 | -0.728% |  |
| O=C(c1ccc(Cl)cc1)n1cnc2ccccc21 | -13% |  |
| COc1ccc(C(C(=O)NC2CCCCC2)N(C(=O)c2snc(C(N)=O)c2N)c2ccccc2OC)cc1 (stereo unspecified) | 3.53% |  |
| CCOc1ccccc1NC(=S)N1CCN(c2cccc(C)c2C)CC1 |  | 4.47 µM (active) |
| Cc1nn(Cc2ccc(C(=O)N3N=C(C(F)F)CC3(O)C(F)F)cc2)c(C)c1[N+](=O)[O-] (stereo unspecified) |  | 10 µM (active) |
| Cc1cc(C(=O)CSc2nc(N)cc(=O)[nH]2)c(C)n1-c1cccc(F)c1 |  | 17.8 µM (active) |

| SMILES | activity, negative = inhibition | Potency |
| --- | --- | --- |
| Cc1cc(C)c(NC(=O)CN2CCCCCC2)c(C)c1 | -15.9% |  |
| Cc1cc(C)cc(NS(=O)(=O)Cc2ccccc2)c1 | 5.47% |  |
| O=S(=O)(NC1CCCCC1N1CCC(O)CC1)c1ccc(Cl)cc1 (stereo unspecified) | -8.83% |  |
| CCCn1cc(S(=O)(=O)c2ccc(C)cc2)c(=O)c2cc(OCC)ccc21 | 1.59% |  |
| CC(=O)c1ccc(NC(=O)CCNS(=O)(=O)c2cc(Br)cnc2N)cc1 | -9.98% |  |
| O=C(NNc1cc(Cl)ccc1Cl)c1cccnc1Cl | 8.05% |  |
| Cc1[nH]n(-c2ccccc2)c(=O)c1/C=N/NC(=O)c1ccoc1C |  | 1 µM (active) |
| Cc1ccc(NC(=O)CSCC(=O)NC2CCCCC2)cc1 | -17% |  |
| COc1ccccc1NC(=O)/C=C/C(=O)O | 0.849% |  |
| OC(c1nc2ccc(F)cc2[nH]1)C(O)c1nc2ccc(F)cc2[nH]1 (stereo unspecified) | -3.31% |  |
| O=C(/C=C/c1ccco1)Nc1cccc(-c2nc3ccccc3[nH]2)c1 | 12.4% |  |
| C/C(=N\Nc1nncc2ccccc12)c1ccc(Cl)c([N+](=O)[O-])c1 | -10.6% |  |
| C/C(=N\NC(=S)NC(C)C)c1ccc(C(C)(C)C)cc1 |  | 3.98 µM (active) |
| O=C(Nc1ccc2c(c1)nc1n2CCCCC1)c1cc(S(=O)(=O)N2CCOCC2)ccc1Cl |  | 12.6 µM (active) |
| C/C(=N\Nc1nc2ccccc2[nH]1)c1cccs1 |  | 6.31 µM (active) |
| Cc1ccc(NC(=S)NC2CCCC2)cc1 |  | 11.2 µM (active) |
| CC(=O)N/C(=N/c1nc(C)cc(C)n1)Nc1ccc(F)cc1F | 5.33% |  |
| O=C(COc1ccc(Cl)cc1)Nc1ccc2c(c1)OCO2 | -6.13% |  |

Reference: PubChem BioAssay AID2546 (National Center for Advancing Translational Sciences (NCATS), 2010)
